# The campaign covered roughly 69,000 compounds. About 8,600 (12%) showed an effect of 50% or more. The sample as a whole holds a higher share of strong results than the screen did.
# Test system: Plasmodium berghei
# Assay: Screen against P. berghei liver stage (PbLuc), transformed with Luciferase, at 10uM
# Type: functional, HepG2
# Settings: tested at 10 uM
row,SMILES,INHIBITION
1,COCCCN1C(=O)CC[C@H]2CN(c3cnc4ccccc4n3)CC[C@H]21,28.5%
2,CCOc1cccc(NC(=O)c2cc(C)on2)n1,44.1%
3,CS(=O)(=O)N1C[C@H]2CN(CC3CC3)C(=O)[C@H]2C1,85.2%
4,COc1cccc(-c2noc3c2CN(c2ncnc4c2CCC4)CC3)c1,89.6%
5,O=C(c1cccs1)N1CCCC(c2cc(C(F)F)n3ncnc3n2)C1 (centres undefined),40%
6,c1ccc(C2CCN(c3ncnc4c3CCNC4)CC2)cc1,83%
7,CN1CCC2(COCc3cnc(N4CCOCC4)nc32)C1 (centres undefined),51.3%
8,Cc1cc(CNc2cc(Cl)ccc2C)no1,-4.4%
9,CCCc1cc(NC2CCc3nc(C)nn3C2)n2ncnc2n1 (centres undefined),-2.23%
10,CSCc1cccc(S(=O)(=O)N2CCC(C)CC2)c1,32.4%
11,O=C1CCC2(CCCN(C(=O)Cc3cccnc3)C2)N1 (centres undefined),0.112%
12,Cn1ccc(CN2CCC(OCc3ccccc3)CC2)cc1=O,3.15%
13,O=C(Nc1cccc2c1CCCC2)c1cccc(CN2CC[C@H](O)C2)c1,37.6%
14,CCN1CCC2(COCc3cnc(-c4cccnc4)nc32)C1 (centres undefined),28.4%
15,CC1CCN(C(=O)[C@H]2C[C@@H]3CCN(CC4CCOCC4)C[C@H]3O2)CC1,-7.24%
16,CS(=O)(=O)c1ccccc1C(=O)NCCCN1CCc2ccccc2C1,52.1%
17,Cc1ccc(C2CSCCN2C(=O)c2cccnc2)cc1 (centres undefined),-39.8%
18,Cc1cn2c(n1)C(CNCC1=Cc3cc(Cl)ccc3OC1)CCC2 (centres undefined),90.2%
19,CS(=O)(=O)CC(=O)N1C[C@H]2CCC[C@@]2(COCc2ccncc2)C1,31.2%
20,O=C(Nc1ccccc1)N1CCC(n2cc3[nH]cccc-3c2=O)CC1,32%
21,O=C(c1sccc1C1CC1)N1CCN(c2ncccn2)CC1,49.1%
22,O=C(c1cc(Br)ccc1-n1cnnn1)N1CCCC1,28.6%
23,CN1CCCC2(CC1)CCN(C(=O)CCc1ccccc1O)CC2,56.5%

row,SMILES,INHIBITION
1,CC(C)(C)n1nc(C(=O)NC2CCN(CC(N)=O)CC2)cc1C1CC1,5.03%
2,CN(Cc1nnc2n1CCC2)C(=O)Cc1ccc2c(c1)CCC2,19.2%
3,COc1cccc(C(O)CN2CCN(C(=O)CCC(C)C)CC2)c1 (centres undefined),55.4%
4,CN(Cc1cncnc1)[C@@H]1CN(C(=O)c2ccco2)[C@@H]2CCCO[C@H]12,26.7%
5,CNC(=O)[C@H]1C[C@@H]2CN(C(=O)c3ccsc3)C[C@@H]2N1S(C)(=O)=O,32.2%
6,CCCc1noc(CNC2CCCN(Cc3noc(C4CC4)n3)C2)n1 (centres undefined),-37.7%
7,CN(C)S(=O)(=O)c1ccc(CSCC(=O)NC(C)(C)C)o1,17.9%
8,CN(CCNC(=O)Nc1nccs1)Cc1ccc(F)cc1,2.7%
9,Cc1ccc2c(c1)CCC21CCN(C(=O)CN(C)C)CC1,38.5%
10,COCCCNC(=O)CN(C)C(C)c1nc(C(C)C)no1 (centres undefined),59.3%
11,CN(C)C(=O)[C@H]1C[C@H]2CN(C(=O)NCC3CCCCC3)C[C@@H]1O2,-36%
12,CCOCCCC(=O)NCc1ccc(N2CCCCC2)cc1,42.7%
13,Cc1cnn(CCNCC(=O)N(C)C(C)c2ccccc2)c1 (centres undefined),19.7%
14,Cn1ncc(NCc2cccc(F)c2)c(Cl)c1=O,-5.25%
15,CCN1CCC2(CC1)NC(=O)c1cc(Br)ccc1-n1nnnc12,33.3%
16,CC(=O)c1c(C)nn(CC(=O)N2CCCC2c2ccc(C(N)=O)s2)c1C (centres undefined),65.7%
17,CNC(=O)CN1CCC(NC(=O)Cc2ccc3c(c2)OCCO3)CC1,-53.2%
18,Cn1cc(C(=O)N[C@@H]2CN(Cc3cccnc3)[C@@H]3CCCO[C@@H]32)cn1,3.25%
19,CC(C)C(=O)NCCNC(=O)C12CCC(=O)N1c1cc(Cl)ccc1S2 (centres undefined),57.6%
20,Cn1cc(NC(=O)CCc2ccsc2)ccc1=O,59.3%
21,O=C1CC2(CCCC2)CC(=O)N1Cc1ncccn1,29.4%
22,CCC(CN1CCOCC1)n1cncc1-c1ccc2c(c1)CCN2CC (centres undefined),61.9%
23,CC1CCN(S(=O)(=O)N2CCCN(CC3CCCO3)CC2)CC1 (centres undefined),38%

row,SMILES,INHIBITION
1,Cc1ccc(S(=O)(=O)N2CC[C@@H]3C[C@H](NC(=O)c4[nH]ncc4Br)[C@@H]32)cc1,35.9%
2,Cc1oc(C)c(C(=O)NCc2cccnc2N(C)C)c1C,50.4%
3,CC(C)Oc1ccc(CNC(=O)CCN2C(=O)CCC2=O)cc1F,-38.75%
4,Cc1nc(N(C)C2CCCCC2)ncc1C(C)NC(=O)c1cscn1 (centres undefined),59.2%
5,CN1CCN(c2cc(CNC(=O)c3cccnc3O)ccn2)CC1,18.36%
6,CC(=O)Nc1ccccc1Sc1nc(Br)nn1C,5.58%
7,CCOCC1CN(CC2CC2)Cc2nn(C)cc21 (centres undefined),52%
8,CC(C(=O)Nc1ccc(Cl)cn1)n1ccc(C(F)(F)F)n1 (centres undefined),42.4%
9,Cc1cn2c(n1)CCC(NC(=O)c1ccc(S(C)(=O)=O)o1)C2 (centres undefined),42.3%
10,CCCC(NC(=O)c1cc(C)ccc1O)c1nnn[nH]1 (centres undefined),34.6%
11,Cc1cc(N2CCCC2c2nccnc2C)ncn1 (centres undefined),26.8%
12,O=C(c1cc(F)ccc1O)N1CCN(C(=O)C2CCC2)CC1,6.11%
13,NC(=O)C1CCN(C(=O)NCCOc2ccc3c(c2)CCC3)CC1,5.45%
14,CCn1nc(C)c(CNC(=O)NCC(C)(O)c2ccccc2)c1C (centres undefined),-6.12%
15,CC1CCc2n[nH]c(C(=O)NCCCc3ccccn3)c2C1 (centres undefined),-41.8%
16,COC(=O)c1ccc(CNC(=O)Nc2ccc(=O)n(C)c2)cc1,59.3%
17,CCC1=N[C@@]2(CC[C@@H]3CN(Cc4ccc(C)cc4)C[C@@H]32)C(=O)N1C,34.9%
18,c1cnc(-c2nn3c(CN4CCCCC4)nnc3s2)cn1,6.83%
19,CC(=O)N1N=C(c2ccco2)OC1C(=O)NCC(C)C (centres undefined),-4.32%
20,CCCC(=O)NC1CCCN(c2nc3ccccc3cc2CO)C1 (centres undefined),7.19%
21,Cc1cc(C)cc(N2CCN(Cc3cccnc3)CC2=O)c1,41.5%
22,CCCC(C#N)NC(=O)c1sccc1CC (centres undefined),46.6%
23,Cc1occc1C(=O)N1CCCC(C2=Nc3ccccc3S(=O)(=O)N2)C1 (centres undefined),-7.679%

row,SMILES,INHIBITION
1,CC(C)N(C)Cc1cncc2c1CCN(C(=O)c1cccc(C#N)c1)C2,12.7%
2,COCC(C)NS(=O)(=O)c1ccc(Br)cn1 (centres undefined),56%
3,CC(C)c1nnc2n1CC(CNC/C=C/c1ccccc1)CC2 (centres undefined),51.3%
4,CN(C)c1cc(C(=O)Nc2cccnc2N2CCSCC2)ccn1,2.97%
5,Cc1oc(C(C)C)cc1C(=O)N1C[C@@H]2CC[C@H]1CN(c1ncccn1)C2,-28.7%
6,CCn1cc(S(=O)(=O)NCc2ccnc(-n3ccnc3)c2)cn1,-0.85%
7,CCc1cnc2c(c1Nc1cccc(OC)c1)c(=O)n(C)c(=O)n2C,-31%
8,CCC(CC)Cn1ncc(N2CCOCC2)cc1=O,23.8%
9,CC(C)NCC1OCCc2cn(C)nc21 (centres undefined),55.5%
10,COc1nccnc1N1C[C@H]2CC[C@@H](C1)N(CC=C(C)C)C2=O,6.83%
11,NC(=O)COc1cccc(Cn2cc(Br)cn2)c1,27%
12,COCCN1C(=O)CO[C@H]2CN(Cc3ccccc3OC)C[C@H]21,-17.2%
13,CSc1ccsc1C(=O)NS(=O)(=O)c1cccc(C#N)c1,16.9%
14,Cc1cc(NC(=O)C2CN(Cc3ccccc3)CCO2)ccn1 (centres undefined),96.2%
15,Cn1ccnc1C(O)c1ccccc1N1CCN(CC2CCCC2)CC1 (centres undefined),13%
16,CCS(=O)(=O)N1CCOC2(CCCN(Cc3ccccn3)C2)C1 (centres undefined),-28.1%
17,CCCN1CCC(Cc2nc(CN3CCN(C)CC3)no2)CC1,54.4%
18,CN1CCC(NC(=O)Nc2ccc(Cl)c(F)c2)C1=O (centres undefined),-6.39%
19,CCc1nc(C(=O)N2CC(C)CN(C)c3ccccc32)c[nH]1 (centres undefined),-15%
20,c1cnnc(N2CCCC2CNCc2noc(C3CC3)n2)c1 (centres undefined),-29.8%
21,O=S(=O)(c1cc(F)ccc1N1CC(n2cccn2)C1)C(F)(F)F,26.8%
22,Cc1cnn(CC2CN(CC(=O)NCc3ccco3)CCO2)c1 (centres undefined),11.2%
23,COc1ccccc1CNC(=O)C(C)n1cc2c(n1)c(C)nn2C (centres undefined),21.7%

row,SMILES,INHIBITION
1,COc1cc(C)ccc1OCC(=O)NS(=O)(=O)c1cccnc1,-16%
2,COc1ccc2c(c1)C(=O)NC1(CC2)CCN(Cc2ccccn2)C1 (centres undefined),17.9%
3,Cc1ccc(CN(C)C(=O)c2cnsn2)cc1,65.2%
4,O=C(NCC(=O)N1CCCCC1)c1sccc1C1CC1,17.2%
5,Cc1nc(C2CCCN2C(=O)Cc2cccc(F)c2)nc(O)c1C (centres undefined),11.1%
6,Cc1nc(N2CCCC(OCc3ccccn3)C2)c2c(C)noc2n1 (centres undefined),-4.21%
7,CN(C)C(=O)CN1C[C@H]2CCN(Cc3ccccc3)CC[C@H]2S1(=O)=O,60.3%
8,Cc1nc(CN2CCOCC2c2[nH]ncc2C)cs1 (centres undefined),8.335%
9,COc1cccc2c1ccn2CCC(=O)N1CCCC(C(=O)O)C1 (centres undefined),-22.9%
10,Oc1cc(C2CCCCN2Cc2cccs2)nc(-c2ccncc2)n1 (centres undefined),19.25%
11,Cc1ncsc1CN1CC[C@H](O)[C@@H](n2cnc3c(N)ncnc32)CC1,50.1%
12,O=C(Cc1csc(-c2ccco2)n1)N1CCN(c2nccs2)CC1,-21.7%
13,O=C(NCCn1ccnc1)c1ccn(-c2ccccc2)n1,1.78%
14,CS(=O)(=O)c1nnc(NC(=O)CCc2cc(F)ccc2F)[nH]1,43.7%
15,CCNc1c(NC(=O)C(C)(C)C)c(=O)oc2ccccc12,-3.83%
16,Cc1noc(C)c1-c1cccc(CC2CCN(C(=O)c3cc[nH]n3)C2)n1 (centres undefined),46.1%
17,Cc1nc(C2CCCN2Cc2cc(Cl)c3c(c2)OCCO3)no1 (centres undefined),45.4%
18,O=C(O)c1ccccc1-c1cnc(CNC(=O)C2CCOCC2)nc1,-17.35%
19,CN(CCC(N)=O)Cc1cc(Br)cs1,24%
20,CCc1cnc(CN2CCC(N(C)Cc3noc(C)n3)C2)o1 (centres undefined),13.6%
21,CC(C)OCc1noc(C2CC=CC2)n1,-20%
22,CC(NC(=O)NCCCn1cccn1)c1ccc2c(c1)OCCCO2 (centres undefined),-6.7%

# From ChEMBL document CHEMBL4513216, “Probing the Open Global Health Chemical Diversity Library for Multistage-Active Starting Points for Next-Generation Antimalarials” (ACS Infect Dis, 2020)
